Measured values from PubChem BioAssay AID652197 (Broad Institute, 2013).
Values joined by “and” are separate entries in the source; they are usually repeats but may differ in a detail not shown here. Equal entries are not always repeated. About 500 (0.15%) of roughly 340,000 compounds were called active. This is one part of a sample in which actives are shown more often than they occur.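 Rule for the calls: active = mean replicate inhibition of at least 30%, or all replicates individually reaching that 30% level; inactive = mean below 30% and not every replicate reaching it.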

Molecular target: Endoplasmic reticulum aminopeptidase 1 (Homo sapiens) (UniProt Q9NZ08)
Sequence (Q9NZ08 whole entry, looked up): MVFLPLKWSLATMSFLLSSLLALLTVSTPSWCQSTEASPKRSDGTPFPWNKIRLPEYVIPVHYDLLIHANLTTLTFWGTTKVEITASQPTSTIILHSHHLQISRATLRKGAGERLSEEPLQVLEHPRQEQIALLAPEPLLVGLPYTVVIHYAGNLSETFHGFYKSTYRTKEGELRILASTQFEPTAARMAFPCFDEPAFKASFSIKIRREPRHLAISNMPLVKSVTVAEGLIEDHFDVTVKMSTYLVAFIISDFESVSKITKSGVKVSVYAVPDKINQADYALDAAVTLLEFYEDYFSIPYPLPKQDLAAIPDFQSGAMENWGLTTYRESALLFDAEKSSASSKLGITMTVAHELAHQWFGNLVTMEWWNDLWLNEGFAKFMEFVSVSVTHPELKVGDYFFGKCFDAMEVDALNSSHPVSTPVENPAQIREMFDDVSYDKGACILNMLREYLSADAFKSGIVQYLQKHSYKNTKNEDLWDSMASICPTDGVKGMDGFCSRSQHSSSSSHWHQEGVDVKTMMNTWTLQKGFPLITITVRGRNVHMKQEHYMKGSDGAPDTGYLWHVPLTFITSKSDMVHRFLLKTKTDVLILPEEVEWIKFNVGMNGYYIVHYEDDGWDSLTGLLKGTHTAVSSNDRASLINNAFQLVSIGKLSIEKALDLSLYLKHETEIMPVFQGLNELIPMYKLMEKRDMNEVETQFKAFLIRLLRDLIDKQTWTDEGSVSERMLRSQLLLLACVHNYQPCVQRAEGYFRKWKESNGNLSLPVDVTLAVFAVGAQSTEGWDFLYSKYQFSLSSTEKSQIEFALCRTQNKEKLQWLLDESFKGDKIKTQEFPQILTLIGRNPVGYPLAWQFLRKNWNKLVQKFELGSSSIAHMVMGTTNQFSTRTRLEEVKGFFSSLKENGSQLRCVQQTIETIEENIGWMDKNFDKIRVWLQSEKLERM
Assay: human ERAP1 aminopeptidase inhibitors, primary screen, biochemical, single point, plate reader (AID 652197);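 note: 0% = neutral control wells and 100% = L-leucinethiol positive control wells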
Conditions: recombinant ERAP1, Leu-AMC fluorescence, 60 min; at 10.7 µM; hits give high values

inhibition, inactive:
Cc1ccc2[nH]c(=O)c(CN(C)S(=O)(=O)c3cccc4nonc34)cc2c1 0.344%, CN1c2ccc(Br)cc2[C@@H]2[C@@H](CCN2S(=O)(=O)c2ccc(F)cc2)[C@@H]1CO -0.368%, COc1ccc2c3c(n(C)c2c1)[C@H](CO)N(C(=O)NC(C)C)CC31CCN(C(=O)NC(C)C)CC1 -0.444%, CCCC#Cc1ccc([C@@H]2[C@@H](CO)N3C(=O)CN(C(=O)Nc4cccc(F)c4)C[C@H]23)cc1 -1.93%, O=C(C[C@H]1C=C[C@H](NC(=O)Nc2cc(F)ccc2F)[C@@H](CO)O1)NCc1ccccn1 -1.22%, CC(C)NC(=O)N(C)C[C@@H]1Oc2ccc(N(C)C)cc2CC(=O)N([C@H](C)CO)C[C@@H]1C 2.87%, C[C@@H]1CN([C@H](C)CO)C(=O)c2cc(NC(=O)c3ccncc3)ccc2O[C@@H](C)CCCCO[C@@H]1CN(C)CC1CC1 -0.674%, Cc1ccc(COC(=O)CN2C(=O)NC3(CCCC3)C2=O)cc1 -3.32%, O=C(Nc1cc(F)ccc1F)N[C@H]1CC[C@@H](CCn2cc(C3CCCC3)nn2)O[C@@H]1CO 0.545%, COC(=O)C[C@H]1C[C@H]2c3cc(NC(=O)Nc4ccccc4F)ccc3O[C@H]2[C@H](CO)O1 -1.68%, O=C1CNC[C@H]2[C@@H](c3ccc(C4=CCCC4)cc3)[C@@H](CO)N12 -1.67%, C#Cc1ccc([C@H]2C=C(C(=O)O)O[C@@H](OCC)[C@@H]2CCCO)cc1 -6.5%, CC(C)NC(=O)N[C@H]1CC[C@@H](CC(=O)NCc2ccc(Oc3ccccc3)cc2)O[C@@H]1CO -0.517%, CO[C@H]1CN(C)C(=O)c2ccc(NC(=O)CC(F)(F)F)cc2OC[C@H](C)N(C(=O)C2CC2)C[C@H]1C 1.15%, O=C(O)CSc1ccc(S(=O)(=O)N2CCCC2)cn1 0.672%, O=C(C[C@H]1CC[C@H]2[C@@H](COC[C@@H](O)CN2CC2CCCC2)O1)NCC1CC1 -1.66%, CN(C)Cc1cn(CC[C@H]2CC[C@@H](NS(=O)(=O)c3ccccc3)[C@H](CO)O2)nn1 -0.48%, CC(=O)O[C@H]1CC[C@@]2(C)[C@@H](CC[C@@H]3[C@@H]2CC[C@]2(C)[C@@H](C(C)(C)O)C[C@@H]32)C1 -4.42%, C[C@@H]1CN([C@@H](C)CO)C(=O)c2cc(NC(=O)C3CCCCC3)ccc2O[C@@H](C)CCCCO[C@H]1CN(C)C(=O)CCC(F)(F)F -1.11%, Cc1ccc(-c2ccc(C3[C@H]4CNC[C@@H]3N4S(=O)(=O)c3ccccc3C)cc2)cc1 (stereo partly drawn) 1.57% and -0.081%, COCCNC(=O)CSc1nc(N)c(NC(=O)c2ccco2)c(=O)[nH]1 -7.96%, CO[C@@H]1CN(C)C(=O)c2ccc(NC(=O)Nc3cc(F)ccc3F)cc2OC[C@@H](C)N(C)C[C@@H]1C 2.65%, COc1ccc2c3c([nH]c2c1)[C@H](CO)N(C(=O)C1CCC1)CC31CCN(Cc2cccc(F)c2)CC1 0.436%, COc1ccc2c3c(n(C)c2c1)[C@@H](CO)N(C(=O)Nc1cccc(F)c1)CC31CCN(Cc2nccs2)CC1 -1.39%, O=C(C[C@H]1CC[C@H]2NC[C@@H](O)COC[C@@H]2O1)NCCN1CCCC1 1.06%, COc1ccc(NC(=O)N(C)C[C@H]2Oc3ccc(N(C)C)cc3C(=O)N([C@@H](C)CO)C[C@H]2C)cc1 3.18%, O=C(NCC1CC1)[C@@H]1[C@@H](CO)[C@@H]2Cn3c(ccc(C4=CCCC4)c3=O)[C@H]1N2CCC(F)(F)F 6.29%, O=C(C[C@@H]1CC[C@H](NC(=O)NC2CCCCC2)[C@H](CO)O1)NCc1ccc(F)cc1 0.011%, Cc1ccc2nc3c(cc(C(=O)NCCc4ccccc4)c(=N)n3CC3CCCO3)c(=O)n2c1 (stereo not drawn) -79.5%, O=C(OCC(=O)N1CCN(C(=O)c2ccco2)CC1)c1cccc(O)c1 -0.23%, CO[C@@H]1CN(C)C(=O)c2cc(NC(=O)NC3CCCCC3)ccc2OC[C@@H](C)N(C(C)=O)C[C@H]1C 1.39%, COc1cccc(-c2ccc([C@@H]3[C@@H](CO)N4C(=O)CN(C(=O)C5CCCCC5)C[C@H]34)cc2)c1 -0.992%, CO[C@H]1CN(C)C(=O)c2ccc(NC(=O)C3CC3)cc2OC[C@@H](C)N(C(=O)CN2CCOCC2)C[C@H]1C 5.08%, Nc1nc(NCC(=O)O)nc(N2CCCCCC2)c1[N+](=O)[O-] 4.98%, CO[C@@H]1CC[C@@H]2CCOc3ccc(C#N)cc3C(=O)N(C)C[C@@H](OC)[C@@H](C)C(=O)N(C)C[C@H]1O2 -4.56%, O=C(C[C@H]1CC[C@H]2[C@@H](COC[C@@H](O)CN2C(=O)Nc2ccc(C(F)(F)F)cc2)O1)NC1Cc2ccccc2C1 3.19%, CCCNC(=O)C[C@H]1C[C@H]2c3cc(NC(=O)COC)ccc3O[C@H]2[C@H](CO)O1 0.774%, CCNC(=O)Nc1ccc2c(c1)C(=O)N(C)[C@H]1CC[C@@H](CC(=O)N[C@@H](C)c3ccccc3)O[C@H]1CO2 -1.42%, CN1CCN(C(=O)C[C@H]2CC[C@@H]3[C@H](COC[C@@H](O)CN3CC3CCCC3)O2)CC1 4.35%, C[C@H](NC(=O)[C@@H]1[C@@H](CO)[C@@H]2Cn3c(ccc(-c4cccc(F)c4)c3=O)[C@@H]2N1C)c1ccccc1 5.74%, C[C@H]1CN([C@@H](C)CO)C(=O)Cc2cc(NC(=O)Cn3cnnn3)ccc2O[C@H]1CN(C)CC1CC1 2.17%, O=C(NCC[C@@H]1CC[C@@H](NS(=O)(=O)c2ccc(Cl)cc2)[C@@H](CO)O1)c1ccccc1F -2.75%, C[C@H]1CN([C@@H](C)CO)C(=O)c2cc(NS(=O)(=O)c3cccs3)ccc2O[C@@H]1CN(C)C(=O)Nc1ccccc1 -2.47%, O=C1C(Cl)=C(Oc2ccccc2)C(=O)c2ccccc21 4.33%, C[C@@H]1CN([C@@H](C)CO)C(=O)c2c(c3ccccc3n2C)-c2ccccc2CO[C@@H]1CN(C)Cc1ccc2c(c1)OCCN2C 2.84%, COc1ccc(NC(=O)N(C)C[C@@H]2OCCCC[C@H](C)Oc3ccc(NS(=O)(=O)c4cccs4)cc3C(=O)N([C@@H](C)CO)C[C@@H]2C)cc1 -4.78%, C[C@@H]1CCCCO[C@@H](CN(C)S(=O)(=O)c2cccs2)[C@H](C)CN([C@H](C)CO)C(=O)c2cc(NC(=O)CCCN(C)C)ccc2O1 0.521%, COc1ccc(C(=O)NCc2nnc(SCC(=O)NC3=NCCS3)n2C)cc1 1.94%, CCC(=O)N[C@H]1CC[C@@H](CC(=O)NCC2CC2)O[C@@H]1CO -1.77%, CN(C)C(=O)C[C@H]1C[C@H]2c3cc(NC(=O)Nc4ccc(C(F)(F)F)cc4)ccc3O[C@H]2[C@@H](CO)O1 -0.814%, O=C(Nc1ccccc1F)N[C@@H]1CC[C@@H](CCNC(=O)C2CC2)O[C@H]1CO -0.77%, C[C@@H]1CCCCO[C@H](CN(C)C)[C@@H](C)CN([C@H](C)CO)C(=O)c2cc(N(C)C)ccc2O1 -1.68%, O=C(Nc1ccccc1F)N1CC(=O)N2[C@H](CO)[C@H](c3ccc(C#CC4CC4)cc3)[C@@H]2C1 -1.09%, CCCNC(=O)Nc1ccc2c(c1)OC[C@H](C)N(C(=O)C1CCC1)C[C@H](C)[C@@H](OC)CN(C)C2=O 2.58%, O=C(Nc1ccc(F)cc1)N[C@H]1CC[C@H](CCn2cc(C3(O)CCCC3)nn2)O[C@@H]1CO -1.65%, CN1C(=O)c2cc(NS(=O)(=O)CC(F)(F)F)ccc2OC[C@H]2O[C@@H](CC(=O)NCc3ccc(Cl)c(Cl)c3)CC[C@@H]21 -2.14%, Cc1noc(C)c1S(=O)(=O)Nc1ccc2c(c1)C(=O)N([C@H](C)CO)C[C@H](C)[C@H](CN(C)C(=O)CCC(F)(F)F)OCCCC[C@H](C)O2 0.261%, Cc1nnc(Sc2nc3c(c(=O)[nH]c(=O)n3C)n2Cc2ccccc2)s1 -0.766%, C[C@@H]1CCCCO[C@@H](CN(C)Cc2ccc3c(c2)OCO3)[C@@H](C)CN([C@@H](C)CO)C(=O)c2cc(NC(=O)C3CCCCC3)ccc2O1 -1.88%, O=C(Nc1cccc(F)c1)N1CC(=O)N2[C@H](C1)[C@H](c1ccc(-c3ccccc3F)cc1)[C@@H]2CO 0.092%, Cc1ccc(-c2ccccc2[C@H]2[C@@H](C#N)N(c3ncc(-c4ccccc4)s3)[C@@H]2CO)cc1 -2.75%, O=C(Nc1cc(F)ccc1F)N1C[C@H]2[C@@H](c3ccccc31)[C@@H](CO)N2CC1CCCC1 -1.13%, O=C(CN1C(=O)NC2(CCCCCC2)C1=O)NCc1cccs1 -3.05%, Cc1noc(C)c1S(=O)(=O)N(C)C[C@H]1Oc2c(NC(=O)c3cnccn3)cccc2C(=O)N([C@H](C)CO)C[C@H]1C 5.55%, NCC[C@H]1CC[C@H](NC(=O)C2CC2)[C@@H](CO)O1 2.22%, C[C@@H]1CN([C@@H](C)CO)C(=O)c2cc(NC(=O)Nc3ccc(F)cc3)ccc2O[C@H]1CN(C)CC1CCCCC1 -0.385%, CO[C@@H]1CN(C)C(=O)c2cc(NC(=O)NC3CCCC3)ccc2OC[C@H](C)NC[C@H]1C 1.04%, O=C(C[C@@H]1CC[C@@H]2[C@H](COC[C@H](O)CN2C(=O)c2ccncc2)O1)NCc1cc(F)cc(F)c1 -4.11%, CCC(=O)N1CCC2(CC1)CN(S(C)(=O)=O)[C@@H](CO)c1c2c2ccc(OC)cc2n1C -0.517%, CC(=O)NC[C@H]1[C@@H](c2ccc(C#CC(C)C)cc2)[C@@H](CO)N1Cc1ccccn1 3.95%, O=C(C[C@H]1C[C@@H]2c3cc(NS(=O)(=O)c4ccc(F)cc4)ccc3O[C@@H]2[C@H](CO)O1)NCc1cccc(F)c1 -2.83%, CCCC(=O)Nc1ccc2c(c1)OC[C@@H](C)N(CC1CCOCC1)C[C@H](C)[C@H](OC)CN(C)C2=O 6.53%, Cc1noc(C)c1NC(=O)Nc1ccc2c(c1)C(=O)N([C@H](C)CO)C[C@H](C)[C@@H](CN(C)S(C)(=O)=O)OCCCC[C@H](C)O2 -4.94%, O=C(OCC(=O)N1CCN(C(=O)c2ccco2)CC1)c1ccc(Cl)c(Cl)c1 0.999%, O=C(c1cccc(F)c1)N1CC[C@@H]2[C@H](CO)Nc3ccc(-c4ccccc4)cc3[C@@H]21 -0.032%, C[C@H]1CN([C@@H](C)CO)C(=O)Cc2cc(NC(=O)c3ccncc3)ccc2O[C@@H]1CN(C)C(=O)Nc1ccccc1 1.04%, C/C(Cc1ccccc1)=N\NC(=O)CNC(=O)c1cccc(Br)c1 7.75%

inhibition, active:
COc1cccc2c1C(=O)c1c(O)c3c(c(O)c1C2=O)CC(O)(C(C)=NNC(=O)c1ccc(Cl)c(Cl)c1)CC3OC1CC(N)C(O)C(C)O1 (stereo not drawn) 42%, Cc1ccc(CCCOC(=O)C[N+]2(C)CCCCC2)cc1 30.8%, Cc1cc2c(nc1C)CCCN2C 56.4%, C[C@H]([C@@H](O)[C@@H](O)[C@@H](C)C(C)(C)C)[C@H]1CC[C@H]2C3CC[C@H]4C[C@H](OS(=O)(=O)O)[C@@H](OS(=O)(=O)O)C[C@]4(C)[C@H]3CC[C@]12C (stereo partly drawn) 51.7%, COC(=O)/C=C\C(=O)Nc1cccc([N+](=O)[O-])c1 33.8%, CC(=O)N(C1=C(Cl)C(=O)c2ccccc2C1=O)c1ccc(C(=O)O)cc1 84.4%, C[N+](C)(C)CCNC(=O)c1cc[n+](Cc2ccccc2)c(/C=N/O)c1 105%, COc1ccc(CCOC(=O)CNC(=O)c2ccc(Cl)cc2Cl)cc1 37.4%, N#Cc1c(N2CCCCC2)nc(N)c2c(N)nc(SCC(=O)O)cc12 46.5%, COCCNC(=O)Nc1ccc2nc(-c3ccco3)c(-c3ccco3)nc2c1 30.5%, CN(c1ccccc1)S(=O)(=O)c1cc(C(=O)OCC(=O)N2CCN(C(=O)c3ccco3)CC2)ccc1Cl 60.1%
